Data published in PubChem BioAssay (NCI).
Compounds without any hit were thinned out: in the full panel of roughly 79,000, 15% have a hit. A number with no mark means an inactive call. The source made the active and inactive calls. Cut-off read from the data, not from the text of the source: active = growth inhibition above about 70%; inactive = the rest.

Experiment: NCI Yeast Anticancer Drug Screen. Data for the CLN2oe strain (AID 163);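 note: 0% = growth of vehicle-only control cultures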
Conditions: S. cerevisiae CLN2oe strain, stronger effect = higher value
Procedure: Growth inhibition of yeast strains with defined genetic alterations is measured as a screen for potential anti-cancer activity. Selected strains with alterations in DNA damage repair or cell cycle control were exposed to compounds and growth inhibition was measured relative to vehicle treated controls. The strain used in this assay is CLN2oe

SMILES | growth inhibition (at 1.2 µM) | growth inhibition (at 3.7 µM) | growth inhibition (at 11.0 µM) | growth inhibition (at 33.0 µM) | growth inhibition (at 100.0 µM)
CCCCCCCSCC1C(=O)C23C(O)C1CCC2C12COC3(O)C(O)C1C(C)(C)CCC2O (stereo not given) | 19% | 6% | 89% (active) | 97% (active) | 91% (active)
N#CSCC1COc2ccccc2O1 (stereo not given) | -11% | -14% | -14% | 70% (active) | 98% (active)
COC1=CCC23C(=O)C=CC(=O)C2(C1)C(=O)c1ccccc1C3=O (stereo not given) | 17% | 8% | 18% | 38% | 92% (active)
C[C@H](CCC1=NC(C)(C)CO1)C1CCC2[C@@H]3C(O)C[C@@H]4CC(O)CC[C@]4(C)C3CC[C@@]21C (stereo not given in full) | -6% | -12% | -11% | 62% | 99% (active)
CCOC(=O)C(Cc1c2ccccc2cc2ccccc12)(NC(C)=O)C(=O)OCC | -3% | -2% | -6% | 0% | -2%
NC(N)=NS(=O)(=O)c1ccc(Nc2c3ccccc3nc3c(C(=O)NC(CO)(CO)CO)cccc23)cc1 | 2% | 2% | 4% | 1% | 1%
O=C1c2cccc3cccc(c23)C(=O)N1O | 6% | 8% | 29% | 92% (active) | 99% (active)
CC(=O)/C=C/c1cc([N+](=O)[O-])ccc1O | -5% | 3% | 23% | 86% (active) | 98% (active)
